# Measured values published in PubChem BioAssay (NCATS).
# Inconclusive results are not listed. A number with no mark means an inactive call. Activity calls are given as the source filed them. The call rests on the fitted dose curve; in most records, active means well fitted inhibition curve with a large enough effect; inconclusive means small, poorly fitted or top-dose-only effect; inactive means no such curve, though single readings can be large or run the other way.
# Experiment: qHTS Screen of the MIPE 4.0 Collection Against Ewings Sarcoma (TC71) (AID 1259253); further: nearly all actives have a fitted effect of over 40% in size;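 on viability (% of DMSO): 100% = DMSO-treated cells and 0% = medium-only wells without cells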
# Conditions: TC71 Ewing sarcoma viability, CellTiter-Glo, 48 h; series mostly up to 45.8 µM; viability (% of DMSO): at the top concentration
# Excerpt: There is a large unmet medical need for treatments for Ewing sarcoma, a pediatric sarcoma. We sought to identify compounds that inhibited Ewing sarcoma cells in vitro with the goal to then test promising drugs in two drug combinations in vitro to look for synergistic drug combinations. Promising combinations would then proceed to additional validation, including in vivo testing.
# Using the NCATS developed oncology compound library called the Mechanism of Interrogation Plate (MIPE), four Ewing sarcoma cell lines were evaluated (TC32, TC71, RDES, EW8). Compounds, in a 12-point titration series, were incubated with cells for 48 hours and the read out was cell viability (CellTiter-Glo from Promega). These initial experiments were used to select appropriate concentrations of each single agent for subsequent two-drug matrix combinations such that the concentrations in the matrices would span both activity and non-activity.
# Cells, in the log phase of growth, were seeded in 5 uL of RPMI plus 5% FBS, […] L-glutamine, 100 U/ml penicillin and 100 ug/ml streptomycin into 1536-well solid-bottom white tissue culture treated Greiner Bio One Plates (789173-F) using a MultiDrop Combi (Thermofisher Scientific) dispenser and a small sterile cassette. One column was media alone to be used as a :"no cells" control. The plates were then covered with sterilized stainless steel gasketed lids from Kalypsys. After allowing cells to attach for 4 hours, 23 nL of test compound or control (negative control DMSO and positive control 9.2 uM Bortezomib-final) were added from a 1536-well polypropylene compound source plate to each well using a 1536 head pin tool from Kalypsys. Cells were then incubated for 48 hours at 37C, 95% relative humidity and 5% CO2. After 48 hours, plates were removed from the incubator and 3 uL of CellTiter-Glo (Promega) was added using an Aurora Flying Reagent Dispenser Bioraptor. Plates were incubated at room temperature for 10 minutes prior to reading the luminescence on the Viewlux (PerkinElmer). The relative luciferase units are used to calculate the percent activity using the activity of DMSO in the cells and no cells columns for normalization of no inhibition and full inhibition respectively.
# Potency means the concentration at half of the fitted maximal effect.
SMILES,viability (% of DMSO) [%],Potency
NCCCC(O)(P(=O)(O)O)P(=O)(O)O,114,
COc1cnc(NS(=O)(=O)c2ccc(N)cc2)nc1,138,
CCn1cc(C(=O)O)c(=O)c2cc(F)c(N3CCN(C)CC3)cc21,115,
O=C(O)CSCC(=O)NC1CCSC1=O (stereo not given),133,
CCc1c2c(nc3ccc(OC(=O)N4CCC(N5CCCCC5)CC4)cc13)-c1cc3c(c(=O)n1C2)COC(=O)[C@]3(O)CC,,0.332 µM (active)
C1CCC(C(CC2CCCCN2)C2CCCCC2)CC1 (stereo not given),,13.2 µM (active)
Cc1ncc([N+](=O)[O-])n1CCO,124,
C#CCN[C@@H]1CCc2ccccc21,116,
COCCCOc1cc(C[C@@H](C[C@H](N)[C@@H](O)C[C@H](C(=O)NCC(C)(C)C(N)=O)C(C)C)C(C)C)ccc1OC,126,
NC(=O)c1ccc2[nH]ccc2c1,130,
CNS(=O)(=O)Cc1ccc2[nH]cc(CCN(C)C)c2c1,122,
O=C(NCC1CN(c2ccc(N3CCOCC3=O)cc2)C(=O)O1)c1ccc(Cl)s1 (stereo not given),98.4,
O=C(O)c1ccc(-n2nc(-c3ccccc3O)nc2-c2ccccc2O)cc1,,14.8 µM (active)
OC(Cn1cncn1)(Cn1cncn1)c1ccc(F)cc1F,111,
COc1cc(NS(=O)(=O)c2ccc(N)cc2)nc(OC)n1,131,
CCCCCCNC(=O)n1cc(F)c(=O)[nH]c1=O,,8.33 µM (active)
CCCCOc1ccc(CC(=O)NO)cc1,,7.43 µM (active)
CN1CCN(c2c(F)cc3c(=O)c(C(=O)O)cn(CCF)c3c2F)CC1,130,
CCCc1cc(C(N)=S)ccn1,131,
NC(N)=NC(N)=NCCc1ccccc1,,18.7 µM (active)

SMILES,viability (% of DMSO) [%],Potency
Cc1nnc(C(=O)NC(C)(C)c2nc(C(=O)NCc3ccc(F)cc3)c(O)c(=O)n2C)o1,112,
CCn1cc(C(=O)O)c(=O)c2cc(F)c(N3CCNCC3)cc21,149,
CC1(C)[C@H](C(=O)O)N2C(=O)C[C@H]2S1(=O)=O,134,
CCOCC(O)COc1ccc(NC(=O)CC[S+](C)C)cc1 (stereo not given),124,
N=C(N)c1ccc(OCCCCCOc2ccc(C(=N)N)cc2)cc1,,8.33 µM (active)
COc1ccc(-c2ccc3cc(C(=O)O)ccc3c2)cc1C12CC3CC(CC(C3)C1)C2,,2.96 µM (active)
COc1cc2c(Nc3ccc(Br)cc3F)ncnc2cc1OCC1CCN(C)CC1,,5.9 µM (active)
CNNCc1ccc(C(=O)NC(C)C)cc1,149,
Cc1noc(NS(=O)(=O)c2ccc(N)cc2)c1C,111,
CN(C)CCc1c[nH]c2ccc(CS(=O)(=O)N3CCCC3)cc12,119,
CCN[C@H]1C[C@H](C)S(=O)(=O)c2sc(S(N)(=O)=O)cc21,115,
Cc1onc(-c2ccccc2Cl)c1C(=O)N[C@@H]1C(=O)N2[C@@H]1SC(C)(C)[C@@H]2C(=O)O,129,
Cc1oc(=O)oc1CN1CCN(c2cc3c(cc2F)c(=O)c(C(=O)O)c2n3C(C)S2)CC1 (stereo not given),115,
CCN(C)C(=O)Oc1cccc([C@H](C)N(C)C)c1,111,
COc1ccc2c(c1)c(CC(=O)OCC(=O)O)c(C)n2C(=O)c1ccc(Cl)cc1,104,
CC(C)NCC(O)c1ccc(NS(C)(=O)=O)cc1 (stereo not given),,16.6 µM (active)
CC(=O)[C@H]1CC[C@H]2[C@@H]3CC=C4C[C@@H](O)CC[C@]4(C)[C@H]3CC[C@]12C,119,
CC1CC2C3CCC4=CC(=O)C=C[C@]4(C)[C@@]3(F)[C@@H](O)C[C@]2(C)[C@@]1(O)C(=O)CO (stereo not given in full),113,
O=C(O)c1cc(=O)[nH]c(=O)[nH]1,131,
CN(Cc1cc(Br)cc(Br)c1N)C1CCCCC1,103,
